This passage reports Potency, outcome and max activation results from PubChem BioAssay (Tox21).

Assay [1] in a line: Human pregnane X receptor (PXR) small molecule agonists, qHTS cell viability counter screen (AID 1346977). Also: nearly all actives have a fitted effect of over 50% in size. Also: potency is read from the fitted curve at half-maximal effect. In short, it runs like this:
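HepG2 cells stably carrying the PXR-Luc reporter are cultured with 5% charcoal-stripped FBS and treated with compounds for 24hr. CellTiter-Fluor is added at 23hr and fluorescence is read after 1hr.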

Assay [2] in a line: Caspase-3/7 induction in HepG2 cells by small molecules, qHTS assay (AID 1346978). Also: nearly all actives have a fitted effect of over 15% in size. In short, it runs like this:
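Caspase-3/7 induction was measured by Caspase-Glo 3/7 luminescence (30 min, room temperature) after a 17 hr compound exposure of wild-type HepG2 cells seeded at 2,000 per well and pre-incubated 5 hr.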

Assay [3] in a line: Caspase-3/7 induction in CHO-K1 cells by small molecules, qHTS cell viability counter screen (AID 1346979). Also: nearly all actives have a fitted effect of over 35% in size. Also: potency is read from the fitted curve at half-maximal effect. Summed up:
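Seeding: 1,500 CHO-K1 cells/well. Rest: 5hr, 37C. Treatment: compounds in DMSO, 16hr. Read: CellTiter-Fluor, 1hr, fluorescence.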
Background: Quantitative high-throughput screening tests each substance at several concentrations.

Assay [4] can be described thus: Caspase-3/7 induction in CHO-K1 cells by small molecules, qHTS assay (AID 1346980). Also: nearly all actives have a fitted effect of over 15% in size. Summed up:
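Luminescent Caspase-Glo 3/7 read (30min, room temperature) quantified apoptosis induction. Cells were wild-type CHO-K1, treated with compound for 17hr at 37 C and 5% CO2.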

The nature of assay [5]: Caspase-3/7 induction in HepG2 cells by small molecules, qHTS cell viability counter screen (AID 1346981). Also: nearly all actives have a fitted effect of over 30% in size. Also: potency is read from the fitted curve at half-maximal effect. Summed up:
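HepG2, WT, 2,000 cells/well; 5 hr pre-incubation 37 C/5% CO2; compound pin-transferred from DMSO; 16 hr exposure; CellTiter-Fluor, 1 hr; fluorescence read.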

Assay [6] addresses Nuclear receptor subfamily 1 group I member 2 (Homo sapiens) (UniProt O75469). Nature of the assay: Human pregnane X receptor (PXR) small molecule agonists, qHTS assay (AID 1346982). Also: nearly all actives have a fitted effect of over 35% in size. Also: potency is read from the fitted curve at half-maximal effect. In short, it runs like this:
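Luciferase signal from ONE-Glo (30 min, room temperature) measured activation of hPXR-driven CYP3A4 reporter expression in PXR-Luc HepG2 cells treated with compounds for 24 hr at 37 C.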

Assay [7] addresses Cytochrome P450 2C9 (Homo sapiens) (UniProt P11712). Nature of the assay: Cytochrome P450 Family 2 Subfamily C Member 9 (CYP2C9) small molecule antagonists: luciferase reporter qHTS assay (AID 1671198). Also: nearly all actives have a fitted effect of over 50% in size. Also: potency is read from the fitted curve at half-maximal effect. Summed up:
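Enzyme-substrate mix preincubated with compound 10 min at room temperature; reaction started with NADPH regeneration solution, 1 h 37C. Luminescent luciferin product read after 20 min detection reagent.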

Assay [8] concerns the target Voltage-gated inwardly rectifying potassium channel KCNH2 (Homo sapiens) (UniProt Q12809). Nature of the assay: Human Ether-a-go-go-Related Gene (hERG) channel small molecule antagonists: fluorescence cell-based qHTS assay (AID 1671200).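 Also: hERG-expressing U2OS cells given a thallium stimulus after FluxOR II dye loading; series mostly up to about 77 µM; nearly all actives have a fitted effect of over 50% in size.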 Summed up:
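First, 1000 cells per well are seeded and cultured overnight at 37 C. Next, FluxOR II dye is loaded for 1 h at room temperature, protected from light. After 10 more minutes, stimulus is added and fluorescence is read.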
(In general: Block of hERG is tested as a sign of cardiac risk.)

Assay [9] deals with Cytochrome P450 3A4 (Homo sapiens) (UniProt P08684). Nature of the assay: Cytochrome P450 Family 3 Subfamily A Member 4 (CYP3A4) small molecule antagonists: luciferase reporter qHTS assay (AID 1671201). Also: series mostly up to about 120 µM; nearly all actives have a fitted effect of over 50% in size. In short, it runs like this: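 Enzyme and proluciferin substrate are mixed with test chemicals for 10 min, then NADPH regeneration system drives turnover for 1 h at room temperature. A detection reagent halts the reaction; luminescence after 20 min gives relative activity.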
Chain of Cytochrome P450 3A4 (Homo sapiens) (P08684 whole entry, looked up): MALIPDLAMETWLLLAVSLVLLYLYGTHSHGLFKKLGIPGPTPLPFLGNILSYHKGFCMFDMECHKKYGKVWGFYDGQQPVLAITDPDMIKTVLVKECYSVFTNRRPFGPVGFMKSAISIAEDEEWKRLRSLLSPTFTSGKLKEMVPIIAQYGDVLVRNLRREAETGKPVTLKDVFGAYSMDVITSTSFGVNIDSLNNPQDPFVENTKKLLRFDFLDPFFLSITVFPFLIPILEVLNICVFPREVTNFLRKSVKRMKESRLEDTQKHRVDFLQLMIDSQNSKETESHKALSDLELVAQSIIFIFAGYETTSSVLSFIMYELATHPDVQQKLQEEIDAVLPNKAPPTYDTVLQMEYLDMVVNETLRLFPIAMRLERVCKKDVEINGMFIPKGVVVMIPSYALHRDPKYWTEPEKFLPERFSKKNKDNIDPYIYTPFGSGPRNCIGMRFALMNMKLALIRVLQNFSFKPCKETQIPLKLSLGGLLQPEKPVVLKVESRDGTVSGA
A general note: A reporter such as luciferase makes a cellular process visible.

In assay [10] the target is Nuclear receptor subfamily 1 group I member 2 (Homo sapiens) (UniProt O75469). Nature of the assay: Human pregnane X receptor (PXR) activation by small molecules, qHTS assay (AID 1346985). Also: nearly all actives have a fitted effect of over 40% in size. Summed up:
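DPX-2 cells (HepG2 co-transfected with a PXR response element and a CYP3A4-promoter luciferase construct) were seeded at 2,000 per well, rested 5 hr at 37C, then exposed to DMSO-dissolved compounds for 24 hr. Activation was read as luciferase luminescence.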

Assay [11] deals with Cytochrome P450 2D6 (Homo sapiens) (UniProt P10635). Nature of the assay: Cytochrome P450 Family 2 Subfamily D Member 6 (CYP2D6) small molecule antagonists: luciferase reporter qHTS assay (AID 1671196). Also: nearly all actives have a fitted effect of over 50% in size. Also: potency is read from the fitted curve at half-maximal effect. Summed up:
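Read-out is luminescence from luciferin formed by CYP2D6 turnover of a proluciferin substrate, recorded as relative luminescence units. Reactions ran 1 h at room temperature after NADPH regeneration solution was added.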

The target of assay [12] is Cytochrome P450 2C19 (Homo sapiens) (UniProt P33261). Nature of the assay: Cytochrome P450 Family 2 Subfamily C Member 19 (CYP2C19) small molecule antagonists: luciferase reporter qHTS assay (AID 1671197). Also: nearly all actives have a fitted effect of over 65% in size. Also: potency is read from the fitted curve at half-maximal effect. Summed up:
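Enzyme-substrate mix with proluciferin substrate (P450-Glo CYP2C19 system) preincubated with compounds 10 min at room temperature; NADPH regeneration solution added, 37C for 1 h; detection reagent stops reaction, luminescence read after 20 min. Ketoconazole positive control.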

The target in assay [13] is Cytochrome P450 1A2 (Homo sapiens) (UniProt P05177). Nature of the assay: Cytochrome P450 Family 1 Subfamily A Member 2 (CYP1A2) small molecule antagonists: luciferase reporter qHTS assay (AID 1671199). Also: nearly all actives have a fitted effect of over 50% in size. Also: potency is read from the fitted curve at half-maximal effect. Summed up: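 P450-Glo CYP1A2, 1536-well qHTS: enzyme/proluciferin substrate + cpd (DMSO), 10 min RT; NADPH regen, 1 h RT; detection reagent, 20 min; luminescence, RLU.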
Chain of Cytochrome P450 1A2 (Homo sapiens) (P05177 whole entry, looked up): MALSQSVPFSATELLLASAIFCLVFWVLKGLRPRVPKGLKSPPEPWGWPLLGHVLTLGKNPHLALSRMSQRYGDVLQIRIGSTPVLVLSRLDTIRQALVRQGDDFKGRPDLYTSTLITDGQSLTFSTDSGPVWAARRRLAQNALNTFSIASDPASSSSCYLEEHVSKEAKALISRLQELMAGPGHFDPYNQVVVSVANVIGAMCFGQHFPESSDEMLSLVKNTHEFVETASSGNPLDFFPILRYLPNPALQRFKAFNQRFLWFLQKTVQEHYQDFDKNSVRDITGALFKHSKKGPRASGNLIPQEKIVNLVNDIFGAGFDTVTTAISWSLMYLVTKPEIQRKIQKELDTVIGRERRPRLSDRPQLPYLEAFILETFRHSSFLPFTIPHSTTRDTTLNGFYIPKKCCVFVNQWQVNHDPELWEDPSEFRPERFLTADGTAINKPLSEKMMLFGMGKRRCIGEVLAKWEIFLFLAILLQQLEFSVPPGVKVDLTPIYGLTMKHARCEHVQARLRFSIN

For assay [14], the target named is Nuclear receptor subfamily 1 group I member 2 (Rattus norvegicus) (UniProt Q9R1A7). Nature of the assay: Rat pregnane X receptor (rPXR) activation by small molecules, qHTS assay (AID 1346983). Also: nearly all actives have a fitted effect of over 20% in size. Conditions: rPXR luciferase reporter cells, One-Glo luminescence, 24 h; stronger effect = higher value. In short, it runs like this: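 Luminescent readout (One-Glo luciferase, 30 min room temperature) followed 24 hr compound treatment at 37 C of rPXR cells plated 2,000 per well and preincubated 5hr; qHTS format with compounds delivered in DMSO.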
Chain of Nuclear receptor subfamily 1 group I member 2 (Rattus norvegicus) (Q9R1A7 whole entry, looked up): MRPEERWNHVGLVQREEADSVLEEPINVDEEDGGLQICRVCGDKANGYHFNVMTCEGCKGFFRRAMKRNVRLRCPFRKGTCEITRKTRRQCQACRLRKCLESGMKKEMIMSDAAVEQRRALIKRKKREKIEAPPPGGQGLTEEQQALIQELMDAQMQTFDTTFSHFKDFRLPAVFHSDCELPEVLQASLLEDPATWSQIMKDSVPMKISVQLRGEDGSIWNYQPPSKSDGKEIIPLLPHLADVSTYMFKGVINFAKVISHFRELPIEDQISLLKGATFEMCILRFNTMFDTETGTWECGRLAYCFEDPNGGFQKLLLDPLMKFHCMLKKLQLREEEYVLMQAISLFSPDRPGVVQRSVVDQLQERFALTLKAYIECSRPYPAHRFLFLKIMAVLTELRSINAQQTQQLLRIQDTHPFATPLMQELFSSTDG

Assay [15] concerns the target Nuclear receptor subfamily 1 group I member 2 (Homo sapiens) (UniProt O75469). Nature of the assay: CYP3A4 induction through human pregnane X receptor (PXR) by small molecules, qHTS assay (AID 1346984). Also: nearly all actives have a fitted effect of over 40% in size. Summed up: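 Luminescence readout: luciferase signal after One-Glo (30 min, room temperature), following 3 h at 37C with 3uM final Luciferin-IPA P450 substrate. Cells were DPX-2 (HepG2, PXR/CYP3A4-luc co-transfected) dosed for 24 h.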

Each structure is given as a SMILES string. Where “and” joins values, the source holds several entries; their conditions need not be identical. Equal values may be shown once. Results filed as inconclusive are left out. More than one record can exist for a structure, and the calls need not agree. Calls of active or inactive are those of the source. Calls follow the shape of the dose curve; as a rule, active = well fitted curve in the direction sought with a large enough effect in the repeat runs; inconclusive = weak or mixed curves; inactive = no such curve, though single readings can be large; an effect the other way counts as inactive or inconclusive.
% is scaled to controls: 0 for no effect and ±100 for the full control effect.

Chain of Cytochrome P450 2C9 (Homo sapiens) (P11712 whole entry, looked up): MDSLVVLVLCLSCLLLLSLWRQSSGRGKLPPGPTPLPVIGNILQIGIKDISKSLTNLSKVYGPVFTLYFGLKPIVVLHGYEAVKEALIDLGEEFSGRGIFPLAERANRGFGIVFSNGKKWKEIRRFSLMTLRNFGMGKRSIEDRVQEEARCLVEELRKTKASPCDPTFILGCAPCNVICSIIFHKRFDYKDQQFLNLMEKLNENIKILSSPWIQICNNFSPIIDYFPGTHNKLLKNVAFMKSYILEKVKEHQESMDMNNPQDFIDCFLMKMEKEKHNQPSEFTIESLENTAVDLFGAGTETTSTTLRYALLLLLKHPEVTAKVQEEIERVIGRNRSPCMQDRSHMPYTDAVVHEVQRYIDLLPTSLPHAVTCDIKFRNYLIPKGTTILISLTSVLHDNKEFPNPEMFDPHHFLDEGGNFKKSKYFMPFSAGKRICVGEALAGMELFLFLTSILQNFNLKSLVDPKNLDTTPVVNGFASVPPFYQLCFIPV
Chain of Cytochrome P450 2D6 (Homo sapiens) (P10635 whole entry, looked up): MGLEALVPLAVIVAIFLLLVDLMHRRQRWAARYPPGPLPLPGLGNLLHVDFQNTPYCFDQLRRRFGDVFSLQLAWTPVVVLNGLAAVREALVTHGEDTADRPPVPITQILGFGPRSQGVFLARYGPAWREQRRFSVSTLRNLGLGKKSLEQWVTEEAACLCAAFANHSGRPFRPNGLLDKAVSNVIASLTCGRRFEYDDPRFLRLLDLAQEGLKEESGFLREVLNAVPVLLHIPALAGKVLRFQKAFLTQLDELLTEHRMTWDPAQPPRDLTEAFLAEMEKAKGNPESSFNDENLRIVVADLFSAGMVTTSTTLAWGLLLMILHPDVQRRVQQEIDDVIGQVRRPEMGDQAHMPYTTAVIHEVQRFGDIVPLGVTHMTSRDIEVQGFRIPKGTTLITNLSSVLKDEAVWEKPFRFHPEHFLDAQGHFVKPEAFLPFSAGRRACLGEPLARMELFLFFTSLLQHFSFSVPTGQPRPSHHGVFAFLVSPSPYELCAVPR
Chain of Nuclear receptor subfamily 1 group I member 2 (Homo sapiens) (O75469 whole entry, looked up): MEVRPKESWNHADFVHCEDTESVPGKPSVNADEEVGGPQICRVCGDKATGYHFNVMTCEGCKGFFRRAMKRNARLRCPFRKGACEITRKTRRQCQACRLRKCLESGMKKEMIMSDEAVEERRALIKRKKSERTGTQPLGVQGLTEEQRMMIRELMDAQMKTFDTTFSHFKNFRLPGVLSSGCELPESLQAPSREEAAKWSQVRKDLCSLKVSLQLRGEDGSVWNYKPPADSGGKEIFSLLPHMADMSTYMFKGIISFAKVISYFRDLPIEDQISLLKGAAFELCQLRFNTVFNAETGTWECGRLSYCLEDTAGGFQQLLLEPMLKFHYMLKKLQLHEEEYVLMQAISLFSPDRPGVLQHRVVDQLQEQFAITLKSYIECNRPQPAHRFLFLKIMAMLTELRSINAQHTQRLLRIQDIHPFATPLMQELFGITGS
Chain of Cytochrome P450 2C19 (Homo sapiens) (P33261 whole entry, looked up): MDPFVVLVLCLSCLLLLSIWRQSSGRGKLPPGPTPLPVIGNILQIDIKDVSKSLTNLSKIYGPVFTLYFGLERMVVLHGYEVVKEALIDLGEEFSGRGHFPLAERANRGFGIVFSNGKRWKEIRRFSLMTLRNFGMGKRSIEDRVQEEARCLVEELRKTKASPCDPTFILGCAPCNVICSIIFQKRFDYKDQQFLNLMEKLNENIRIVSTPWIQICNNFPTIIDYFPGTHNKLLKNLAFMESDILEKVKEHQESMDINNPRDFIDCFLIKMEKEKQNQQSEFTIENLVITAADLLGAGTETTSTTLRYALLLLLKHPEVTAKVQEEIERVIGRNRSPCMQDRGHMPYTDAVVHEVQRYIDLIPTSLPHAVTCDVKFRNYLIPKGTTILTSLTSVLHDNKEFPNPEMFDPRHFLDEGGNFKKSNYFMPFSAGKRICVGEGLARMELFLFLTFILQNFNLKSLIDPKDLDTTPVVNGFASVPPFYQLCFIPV
Chain of Voltage-gated inwardly rectifying potassium channel KCNH2 (Homo sapiens) (Q12809 whole entry, looked up): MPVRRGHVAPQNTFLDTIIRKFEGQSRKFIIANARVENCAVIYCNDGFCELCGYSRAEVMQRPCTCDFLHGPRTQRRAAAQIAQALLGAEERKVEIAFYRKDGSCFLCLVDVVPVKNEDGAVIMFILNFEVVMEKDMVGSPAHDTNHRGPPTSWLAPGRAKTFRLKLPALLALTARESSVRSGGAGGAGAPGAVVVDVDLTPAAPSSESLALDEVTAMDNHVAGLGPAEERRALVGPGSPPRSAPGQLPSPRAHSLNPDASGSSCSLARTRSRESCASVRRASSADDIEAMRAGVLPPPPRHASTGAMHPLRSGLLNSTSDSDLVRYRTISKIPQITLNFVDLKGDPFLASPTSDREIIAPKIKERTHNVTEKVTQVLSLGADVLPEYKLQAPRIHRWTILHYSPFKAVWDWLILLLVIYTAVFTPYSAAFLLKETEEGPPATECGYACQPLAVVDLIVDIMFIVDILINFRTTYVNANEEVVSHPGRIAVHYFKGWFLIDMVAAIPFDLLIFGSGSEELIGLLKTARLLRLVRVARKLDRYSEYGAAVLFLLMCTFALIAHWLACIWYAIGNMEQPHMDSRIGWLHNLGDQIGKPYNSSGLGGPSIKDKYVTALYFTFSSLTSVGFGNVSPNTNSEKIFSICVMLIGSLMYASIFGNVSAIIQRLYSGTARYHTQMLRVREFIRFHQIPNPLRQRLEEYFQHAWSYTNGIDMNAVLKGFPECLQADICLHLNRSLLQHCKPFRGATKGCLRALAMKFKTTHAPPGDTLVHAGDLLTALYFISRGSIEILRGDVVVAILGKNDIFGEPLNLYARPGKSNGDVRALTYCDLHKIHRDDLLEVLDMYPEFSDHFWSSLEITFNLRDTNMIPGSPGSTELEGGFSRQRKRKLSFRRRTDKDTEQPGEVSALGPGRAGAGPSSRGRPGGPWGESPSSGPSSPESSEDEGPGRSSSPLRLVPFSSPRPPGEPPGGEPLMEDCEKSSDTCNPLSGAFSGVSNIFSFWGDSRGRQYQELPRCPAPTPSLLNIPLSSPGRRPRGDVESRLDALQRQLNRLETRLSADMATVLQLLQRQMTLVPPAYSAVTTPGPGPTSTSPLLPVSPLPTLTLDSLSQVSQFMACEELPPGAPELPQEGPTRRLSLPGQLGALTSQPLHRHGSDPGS

Regarding `COc1ccc2[nH]cc(CCNC(C)=O)c2c1`, the Potency entry in [1], in assay [2], in assay [3], in [5] and in assay [9] was “inactive” in each case. Moreover, the result in assay [4] and in assay [8] was inactive. Moreover, the Potency in assay [6] is 62.1 µM (active); in assay [7], 32.2 µM (active) and 35.6 µM (active).

For the compound `C[C@]12C=CC(=O)C=C1CC[C@@H]1[C@@H]2[C@@H](O)C[C@@]2(C)[C@H]1CC[C@]2(O)C(=O)CO`, the Potency result in assay [1], in assay [2], in [3], in assay [5], in assay [6] and in assay [10] was “inactive” throughout. Besides, the Potency result in assay [11], in [13] and in [9] was “inactive” each time. The result in assay [4] and in assay [8] was inactive. Further, the Potency in assay [12] was 78.6 µM (active) and inactive; in assay [7], 62.4 µM (active) and inactive.

Turning to `O=C(O)c1cccc([N+](=O)[O-])c1`, the Potency entry in assay [1], in assay [2], in assay [3], in assay [5], in [11] and in assay [12] was “inactive” in each case. Also, the Potency entry in assay [7], in [13] and in assay [9] was “inactive” each time. Further, the result in assay [4] and in [8] was inactive.

As for `O=C(c1ccccc1)C(O)c1ccccc1` (stereo not drawn), the Potency entry in [1], in [2], in [3], in assay [5], in [6] and in assay [10] was “inactive” throughout. Also, the Potency result in [7] and in assay [9] was “inactive” in each case. Moreover, the call in [4], in assay [15] and in assay [8] was inactive. Also, the max activation in assay [14] is -4.09% (inactive). Besides, the Potency in assay [11] is 39.6 µM (active) and inactive; in assay [12], 17.7 µM (active) and 31.7 µM (active) and 8.71 µM (active); in assay [13], 31.4 µM (active) and 12.9 µM (active).

As to `O=NO`, the Potency result in [1], in assay [2], in assay [3] and in assay [5] was “inactive” each time. Moreover, the compound was classed as inactive in assay [4] and in [8].

On to `CC(O)CN(CCN(CC(C)O)CC(C)O)CC(C)O` (stereo not drawn), for which the Potency entry in assay [1], in assay [2], in assay [3], in assay [5], in [6] and in [10] was “inactive” each time. In addition, the Potency entry in [12], in [7], in [13] and in [9] was “inactive” each time. Moreover, the call in assay [4], in assay [15] and in assay [8] was inactive. In addition, the max activation in assay [14] was -4.71% (inactive). Also, the Potency in assay [11] was 36.2 µM (active).

On to `O=C(O)c1cc(N=Nc2ccc(S(=O)(=O)Nc3ccccn3)cc2)ccc1O`, for which the Potency in assay [1] was 39.8 µM (active); in assay [3], 34.5 µM (active) and 54.5 µM (active) and 26.6 µM (active); in assay [5], 27.4 µM (active) and 48.6 µM (active) and 23.7 µM (active); in assay [12], 56.6 µM (active) and inactive; in assay [7], 14.2 µM (active) and 17.8 µM (active) and 8.71 µM (active). In addition, the Potency result in assay [2], in assay [6], in assay [10], in assay [11], in assay [13] and in assay [9] was “inactive” each time. In addition, the outcome in assay [4], in [15] and in assay [8] was inactive. For the same compound, the max activation in assay [14] is -4.4% (inactive).

Take `Oc1ccc(/C=C/c2cc(O)cc(O)c2)cc1`: the Potency result in assay [1], in assay [2] and in assay [5] was “inactive” in each case. Further, the Potency is 69.2 µM (active) and 61.1 µM (active) in assay [3]; 61.7 µM (active) and 30.6 µM (active) and 29.8 µM (active) in assay [6]. Also, the compound was classed as inactive in assay [4], in [15] and in assay [8]. In addition, the max activation in assay [14] is -1.25% (inactive).
